Compound activity (PubChem)
Mdm2 MdmX PPI: disrupts the human Mdm2-MdmX interaction; 3% of 330,000 active; SaOS-2 split-luciferase Mdm2/MdmX complementation, luminescence; O15151+Q00987; inhibition, % at 8 µM;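 active = inhibition of at least 50% at 8 µM in the primary screen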
ABHD5-PLIN5 inh: inhibitors of human ABHD5-perilipin-5 interaction; inhibition, % at 4 µM; Q00G26+Q8WTS1; 0.78% of 360,000 active; Split G. princeps luciferase complementation, luminescence, 4 h;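 active = inhibition above the mean inhibition across every tested compound plus 3 SD, cut at about 22% in these data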;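 note: 0% = DMSO only wells and the 100% control is not disclosed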
HIF-2a inh: inhibitors of HIF-2a; 786-0 RCC cells HIF-2a reporter, luciferase luminescence, overnight; inhibition, % at 18.8 µM; 0.72% of 360,000 active;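 active = inhibition of the luminescence signal of 40% or more relative to plate controls, in a single-dose primary screen at 18.75 µM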
KKLEB cytotox: reduces viability of KKLEB cystic fibrosis airway cells; KKLEB CF airway cells viability, ATPlite luminescence, overnight; stronger effect = lower value; cells stimulated with P. aeruginosa culture filtrate; activity change (cytotoxicity), % at 5 µM; 0.36% of 360,000 active;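 active = corrected activity change at or below -50% at 5 µM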
CF NFkB block: inhibitors of cystic fibrosis induced NF-kB | KKLEB NF-kB-GFP reporter, PAF-induced, GFP fluorescence overnight | inhibition, % at 5 µM | 0.86% of 360,000 active;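 active = at least 50% inhibition at 5 µM, scaled per plate between neutral and stimulator controls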;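 note: PAF is a Pseudomonas aeruginosa culture filtrate used as stimulus; plate controls were PAF-stimulated DMSO wells for no effect and unstimulated DMSO wells for full effect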
Peg3 prom inh-1: reduces Peg3 promoter-driven luciferase expression in HeLa | HeLa PEG-Prom luciferase reporter, luminescence, overnight | inhibition, % at 20 µM | 1.7% of 360,000 active | AID 588405;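 active = inhibition of at least 50% at 20 µM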
Peg3 prom inh-2: Peg3 promoter inhibition confirmation. shares compounds with Peg3 prom inh-1. HeLa PEG-Prom luciferase reporter, luminescence, overnight. inhibition, % at 20 µM. 84% of 1,300 active;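 active = at 20 µM dose, 40% or more inhibition averaged across four replicates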
CF NFkB inh conf: confirmation of cystic fibrosis induced NF-kB inhibitors; shares compounds with CF NFkB block; KKLEB CF airway cells, PAF-induced NF-kB-GFP fluorescence, overnight; inhibition, % at 5 µM; 64% of 1,300 active; in the data active = inhibition above about 40%;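 note: stimulus PAF is a Pseudomonas aeruginosa filtrate and not platelet activating factor; plate controls were DMSO wells with stimulus for no effect and unstimulated DMSO wells for full effect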
ABHD5-PLIN5 conf: ABHD5-PLIN5 interaction inhibition, confirmed | shares compounds with ABHD5-PLIN5 inh | 67% of 2,200 active | inhibition, % at 4 µM | biochemical ABHD5-PLIN5 interaction, luminescence; in the data active = inhibition above about 23%;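 note: 0% = DMSO vehicle wells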
HNF4 split-luc: active in HNF4 split-luciferase counter-screen for ABHD5-PLIN5 inhibitors; shares compounds with ABHD5-PLIN5 inh; HNF4 dimerization, luminescence, biochemical; inhibition, % at 4 µM; 77% of 2,200 active; AID 651674;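 active = mean inhibition across replicate wells exceeding the computed hit threshold, cut at about 13% in these data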;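 note: light from luciferase halves that rejoin when HNF4 fusion proteins dimerize; 0% = DMSO only wells and the 100% control is not given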
Target sequence (P41235 whole entry, looked up, the tested form may be a part): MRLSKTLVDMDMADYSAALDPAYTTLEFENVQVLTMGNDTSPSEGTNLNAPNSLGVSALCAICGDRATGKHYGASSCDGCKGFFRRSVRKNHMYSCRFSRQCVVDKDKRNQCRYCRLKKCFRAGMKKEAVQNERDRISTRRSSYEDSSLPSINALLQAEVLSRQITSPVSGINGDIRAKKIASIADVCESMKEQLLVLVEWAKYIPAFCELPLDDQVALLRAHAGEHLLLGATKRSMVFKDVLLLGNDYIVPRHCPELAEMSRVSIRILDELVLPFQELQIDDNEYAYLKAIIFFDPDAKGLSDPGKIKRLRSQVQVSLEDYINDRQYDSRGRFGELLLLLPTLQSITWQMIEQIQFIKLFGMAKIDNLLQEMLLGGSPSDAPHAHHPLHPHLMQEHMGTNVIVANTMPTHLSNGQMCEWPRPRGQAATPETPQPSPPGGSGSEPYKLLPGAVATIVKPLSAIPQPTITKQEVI
HIF-2a conf: HIF-2a inhibition, single concentration confirmation; shares compounds with HIF-2a inh; 786-0 RCC cells, HIF-2a luciferase reporter luminescence, overnight; inhibition, % at 18.8 µM; 56% of 1,800 active;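 active = mean inhibition across four replicates of at least 40 percent at the single tested concentration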
HIF-1a cs: HIF-1a inhibition counter-screen for HIF-2a hits | inhibition, % at 18.8 µM | AID 651589 | shares compounds with HIF-2a inh | 72% of 1,800 active | MiaPaCa-2 HIF-1a luciferase reporter, desferoxamine, overnight;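 active = mean inhibition of the reporter signal across four replicates at the single tested dose of 50% or more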
Numbers without * were called inactive; nt = no result given. A selection: hits, their analogues and other compounds. The true share with any hit is near 4.6%.

SMILES	Mdm2 MdmX PPI	ABHD5-PLIN5 inh	HIF-2a inh	KKLEB cytotox	CF NFkB block	Peg3 prom inh-1	Peg3 prom inh-2	HIF-2a conf	HIF-1a cs	others
CC1(NC(=O)Nc2cccc(Br)c2)CCS(=O)(=O)C1 (stereo not drawn)	10.8	1.6	6.8	11.3	-10.8	-2.8	nt	nt	nt
Cc1oc(-c2ccc3c(c2)OCCO3)cc1C(=O)O	-73.2	-3.7	81.0*	-5.6	8.8	96.0*	89.1*	92.4*	91.8*
O=C(NCCc1ccccc1F)C1CCC(=O)N(Cc2ccc(Cl)cc2)C1 (stereo not drawn)	13.2	4.6	1.1	4.3	12.7	9.0	nt	nt	nt
COc1ccc(-c2ccc([C@H]3[C@H]4C=CC[C@@H](C)[C@@H]4C(=O)N3Cc3ccccc3)c(F)c2)cc1C	28.6	0.1	35.0	-9.2	26.3	7.7	nt	nt	nt
CC(C)C[C@H]1CNC(=S)N1C[C@H]1CCCN1C[C@H](Cc1ccc(O)cc1)N1C[C@H](Cc2ccccc2)N(CC2CCCCC2)C1=S	nt	8.3	-13.0	-3.6	-5.4	16.0	nt	nt	nt
COc1ccc(NC(=O)CCl)cn1	-15.0	nt	nt	nt	nt	nt	nt	nt	nt
COc1ccc(OC)c(NC(=O)COC(=O)COc2ccc(Nc3ccccc3)cc2)c1	-5.5	-8.2	11.9	-0.5	-3.0	2.1	nt	nt	nt
Cc1cc(NC(=O)c2ccc(C)s2)n(-c2nc3ccccc3[nH]2)n1	22.8	-1.0	-28.0	-13.6	-0.7	30.9	nt	nt	nt
CC(C)(C)c1ccc(/C=N/Nc2ccc(C(=O)O)cc2)cc1	30.8	0.8	74.2*	-1.9	17.6	80.1*	72.8*	76.4*	33.0
Cc1ccc(CNC(=O)CCc2nnc3ccc(N4CCC5(CC4)OCCO5)nn23)cc1	13.1	-3.0	12.7	7.5	-6.6	10.4	nt	nt	nt
CCOc1cc(/C=N/N=C(N)N)ccc1OCc1ccc(Cl)cc1	nt	4.7	97.5*	-24.3	6.3	99.1*	96.8*	-11.2	107.0*
Cc1cc(Cn2nc(-c3ccccc3)cc2C(=O)NCc2cccs2)on1	-24.1	3.8	-0.5	-8.3	19.8	8.3	nt	nt	nt
COc1ccc(-c2cc(-c3nnc(COC(=O)c4ccc(O)cc4)o3)c3ccccc3n2)cc1OC	44.2	3.1	-13.6	0.6	43.0	52.2*	34.1	nt	nt
CC(=O)Nc1ccc(NC(=O)c2nc(S(=O)(=O)Cc3ccccc3)ncc2Cl)cc1	45.9	57.9*	-0.2	-77.0*	96.4*	101.6*	95.5*	nt	nt	ABHD5-PLIN5 conf=81.3*;HNF4 split-luc=93.7*
COCCn1c(C)cc(C(=O)COc2ccc(C)nc2[N+](=O)[O-])c1C	26.7	-4.1	74.5*	4.8	-18.8	65.8*	72.3*	76.5*	85.1*
Clc1cccc(-c2nc(-c3ccccn3)no2)c1	20.9	-0.9	52.9*	-25.2	-30.3	62.1*	52.1*	71.8*	64.6*
c1ccc(-c2cc(-c3nc4ccccc4[nH]3)c3ccccc3n2)cc1	40.8	0.2	-59.2	-8.1	56.3*	80.9*	89.1*	nt	nt	CF NFkB inh conf=-86.6
Cc1ccc2nc(NC(=O)CSCC(=O)OCC(=O)c3ccccc3)sc2c1	nt	-2.0	70.6*	3.5	-4.6	53.4*	71.1*	75.1*	74.4*
CC(=O)Oc1ccccc1C(=O)Nc1ccccc1	9.2	-5.6	-183.2	6.9	-1.0	-158.5	nt	nt	nt
Cc1ccc(-n2[nH]c(=O)c3cccnc32)cc1	-16.1	1.9	-11.1	10.4	12.4	-10.0	nt	nt	nt
Cc1cccn2c(=O)c(C=NCCO)c(NCc3ccco3)nc12	-16.7	19.1	2.3	8.5	-15.7	1.9	nt	nt	nt
Cc1c(Br)cnn1C(C)C(=O)N1CCN(c2ccc(F)cc2)CC1 (stereo not drawn)	3.3	-1.0	18.9	6.4	12.8	12.1	nt	nt	nt
O=C(c1ccc(-c2ccccc2Cl)o1)N1CCN(S(=O)(=O)c2cccs2)CC1	-47.0	5.8	-278.7	-3.9	25.3	-127.9	nt	nt	nt
CCCN1C(=O)/C(=C/c2ccc3c(c2)OCO3)NC1=S	nt	-4.6	-4.5	-0.9	1.5	-110.7	nt	nt	nt
O=C(Nc1cc(S(=O)(=O)N2CCOCC2)ccc1N1CCCCC1)c1cc(-c2ccccn2)nc2ccccc12	3.6	-7.8	11.5	-12.4	4.0	13.5	nt	nt	nt
SMILES	Mdm2 MdmX PPI	ABHD5-PLIN5 inh	HIF-2a inh	KKLEB cytotox	CF NFkB block	Peg3 prom inh-1	Peg3 prom inh-2	HIF-2a conf	HIF-1a cs	others
O=C(O)c1ccc(N/N=C/c2ccc(C(F)(F)F)cc2)cc1	-135.5	-7.8	44.9*	-2.3	6.3	66.0*	51.9*	68.0*	32.9
N#CC(C#N)=C1C=CC=CN1/C(=C\c1ccco1)C(=O)c1ccc(Cl)cc1	nt	87.1*	94.3*	-49.7	84.6*	103.7*	100.4*	97.6*	97.1*	CF NFkB inh conf=10.0
CC(=O)Nc1ccc(S(=O)(=O)N(Cc2ccco2)Cc2cc3ccccc3[nH]c2=O)cc1	32.7	11.1	-4.0	-1.6	3.7	59.8*	54.9*	nt	nt
COc1cccc(/C=N/Nc2ncccc2[N+](=O)[O-])c1OC	15.5	-1.7	50.9*	-6.5	3.0	72.5*	62.4*	74.2*	31.1
Cc1ccc(OCC(=O)c2cc(C)c(C)cc2C)c([N+](=O)[O-])n1	-5.1	-7.4	8.5	-7.8	2.5	14.5	nt	nt	nt
C=CCn1c(C)cc(C(=O)COc2ccc(C)nc2[N+](=O)[O-])c1C	39.4	4.7	68.2*	2.1	14.1	61.0*	69.1*	67.8*	89.0*
O=C(O)c1ccc(N/N=C/c2ccc3c(c2)OCO3)cc1	24.6	-0.3	85.7*	0.0	1.4	94.4*	81.8*	89.6*	88.1*
O=C(O)CSCC(=O)Nc1ccc(C2CCCCC2)cc1	33.8	1.9	81.2*	3.2	2.5	71.4*	76.5*	95.1*	93.5*
Cc1cc2nc(-c3ccc(Cl)cc3)c(CC3CCCCC3)n2c(C)c1Br	nt	-4.9	-36.4	nt	nt	nt	nt	nt	nt
CO/N=C/NC(=O)N1OC[C@@H]2COc3ccc4ccccc4c3[C@@H]21	22.4	4.7	17.0	4.2	8.8	13.0	nt	nt	nt
